Results reported in PubChem BioAssay (NCI).
About 79,000 compounds went through this panel and 15% of them were active in at least one assay; those are over-represented in the sample as a whole. The source made the active and inactive calls. Cut-off read from the data, not from the text of the source: active = growth inhibition above about 70%; inactive = the rest.

Legend:
[1] = NCI Yeast Anticancer Drug Screen. Data for the mec2-1 strain (AID 157); conditions: S. cerevisiae mec2-1 strain, stronger effect = higher value
In short: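 Vehicle-treated cultures served as reference for growth inhibition of compound-exposed mec2-1 yeast.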

[2] = NCI Yeast Anticancer Drug Screen. Data for the sgs1 mgt1 strain (AID 161);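 note: 0% = growth of cultures given vehicle only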; conditions: S. cerevisiae sgs1 mgt1 strain, stronger effect = higher value
In short: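 Read-out: growth inhibition vs vehicle controls. Cells: mutant yeast strain deficient in DNA damage repair.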

[3] = NCI Yeast Anticancer Drug Screen. Data for the CLN2oe strain (AID 163);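 note: 0% = growth of vehicle-only control cultures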; conditions: S. cerevisiae CLN2oe strain, stronger effect = higher value
In short: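 Inhibition relative to vehicle-treated yeast is reported. Cells: strain with genetic alteration in cell-cycle control, grown with compound.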

[4] = NCI Yeast Anticancer Drug Screen. Data for the cln2 rad14 strain (AID 165);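 note: 0% = growth equal to vehicle treated cultures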; conditions: S. cerevisiae cln2 rad14 strain, stronger effect = higher value
In short: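 Each compound was tested on cln2 rad14 yeast. Inhibition of growth was calculated against vehicle-exposed controls.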

[5] = NCI Yeast Anticancer Drug Screen. Data for the bub3 strain (AID 167); conditions: S. cerevisiae bub3 mutant strain, stronger effect = higher value
In short: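 Inhibition values come from growth of compound-treated mutant yeast normalised to vehicle-treated controls.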

[6] = NCI Yeast Anticancer Drug Screen. Data for the mlh1 strain (AID 171);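 note: 0% = growth of vehicle-treated control cultures of the same strain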; conditions: S. cerevisiae mlh1 strain growth inhibition, stronger effect = higher value
In short: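 Vehicle-normalised growth inhibition of a repair- or checkpoint-altered yeast strain following compound treatment.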

[7] = NCI Yeast Anticancer Drug Screen. Data for the mlh1 rad18 strain (AID 175); conditions: S. cerevisiae mlh1 rad18 strain growth inhibition, stronger effect = higher value
In short: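 Vehicle-treated cultures served as the reference for growth inhibition in a yeast strain carrying DNA damage repair alterations exposed to each compound.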

[8] = NCI Yeast Anticancer Drug Screen. Data for the rad18 strain (AID 177); conditions: S. cerevisiae rad18 mutant growth inhibition, stronger effect = higher value
In short: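 Test articles were incubated with altered yeast defective in DNA damage repair. Results are given as inhibition of growth versus vehicle.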

[9] = NCI Yeast Anticancer Drug Screen. Data for the rad52 strain (AID 147);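 note: 0% = growth of vehicle-treated control cultures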; conditions: S. cerevisiae rad52 mutant growth inhibition, stronger effect = higher value
In short: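 Vehicle-treated cultures served as the reference for growth inhibition of compound-exposed yeast bearing a DNA repair mutation.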

[10] = NCI Yeast Anticancer Drug Screen. Data for the wt1 strain (AID 149);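 note: 0% = growth of vehicle-treated wt1 cultures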; conditions: S. cerevisiae wt1 strain (SPY 50644) growth inhibition, stronger effect = higher value
In short: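 Vehicle-normalised growth inhibition; strain wt1; compound exposure.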

[11] = NCI Yeast Anticancer Drug Screen. Data for the rad50EPP+ strain (AID 151);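 note: 0% = growth of vehicle-treated control cultures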; conditions: S. cerevisiae rad50 mutant strain, stronger effect = higher value
In short: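 In this screen, rad50EPP+ yeast were exposed to compounds. Growth inhibition was scored against vehicle-treated controls.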

[12] = NCI Yeast Anticancer Drug Screen. Data for the mgt1 strain (AID 153); conditions: S. cerevisiae mgt1 mutant growth inhibition, stronger effect = higher value
In short: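 mgt1 strain exposed; growth vs vehicle control recorded as inhibition.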

[13] = NCI Yeast Anticancer Drug Screen. Data for the rad50 strain (AID 155);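 note: 0% = growth of vehicle-only cultures of the same strain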; conditions: S. cerevisiae rad50 strain growth inhibition, stronger effect = higher value
In short: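 A DNA repair-deficient yeast mutant serves as the test organism; compound-induced growth inhibition is calculated against vehicle-treated cells.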

[14] = NCI Yeast Anticancer Drug Screen. Data for the wt2 strain (AID 169);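 note: 0% = growth of vehicle-treated yeast cultures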; conditions: S. cerevisiae wt2 strain growth inhibition, stronger effect = higher value
In short: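 Inhibition of yeast growth was determined after compound treatment, normalised to controls receiving only vehicle.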

[15] = NCI Yeast Anticancer Drug Screen. Data for the sgs1 strain (AID 173);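 note: 0% = growth of vehicle-only control cultures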; conditions: S. cerevisiae sgs1 mutant, stronger effect = higher value
In short: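 Screen format: yeast with repair or checkpoint alterations, compound exposure, growth read relative to vehicle.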

[16] = at 5.0 µM (retest, dose inferred, filed as 0.5)
[17] = at 50.0 µM (retest, dose inferred, filed as 5.0)

Measured: growth inhibition

N#CCCC1C(C#N)C2(Cl)CC1(Cl)C(Cl)=C2Cl (stereo unspecified)
inactive: [1]; [16] -16% | [1]; at 11.0 µM -7% | [1]; at 33.0 µM 45% | [2]; [16] -18% | [2]; [17] 4% | [3]; at 1.2 µM -28% | [3]; at 3.7 µM -9% | [3]; at 11.0 µM -6% | [3]; at 33.0 µM 38% | [4]; [16] 17% | [5]; at 1.2 µM -1% | [5]; at 3.7 µM -6% | [5]; [16] -8% | [5]; at 11.0 µM -15% | [5]; at 33.0 µM 58% | [6]; at 1.2 µM -42% | [6]; at 3.7 µM -37% | [6]; at 11.0 µM -22% | [6]; at 33.0 µM 16% | [7]; [16] -3% | [8]; at 1.2 µM -4% | [8]; at 3.7 µM -9% | [8]; at 11.0 µM 1%
active: [1]; [17] 82% | [1]; at 50.0 µM 92% | [1]; at 100.0 µM 98% | [2]; at 50.0 µM 91.5% | [3]; at 100.0 µM 96% | [4]; [17] 75% | [4]; at 50.0 µM 87.8% | [5]; [17] 73% | [5]; at 50.0 µM 89.2% | [5]; at 100.0 µM 96% | [6]; at 100.0 µM 97% | [7]; [17] 85% | [7]; at 50.0 µM 86.8% | [8]; at 33.0 µM 83% | [8]; at 100.0 µM 98%

CC(C)C(c1ccccc1)c1ccccc1
active: [9]; at 100.0 µM 77% | [11]; at 100.0 µM 93% | [13]; [17] 70% | [13]; at 100.0 µM 93% | [1]; at 100.0 µM 99% | [15]; at 100.0 µM 99%
inactive: [9]; at 1.2 µM 4% | [9]; at 3.7 µM 9% | [9]; at 11.0 µM 9% | [9]; at 33.0 µM 8% | [10]; at 1.2 µM -1% | [10]; at 3.7 µM -1% | [10]; at 11.0 µM 0% | [10]; at 33.0 µM -2% | [10]; at 100.0 µM 49% | [11]; at 1.2 µM 3% | [11]; at 3.7 µM 6% | [11]; at 11.0 µM 14% | [11]; at 33.0 µM 43% | [12]; at 1.2 µM 0% | [12]; at 3.7 µM 0% | [12]; at 11.0 µM -1% | [12]; at 33.0 µM -6% | [12]; at 100.0 µM 55% | [13]; at 1.2 µM 1% | [13]; at 3.7 µM 18% | [13]; [16] -144% | [13]; at 11.0 µM 9% | [13]; at 33.0 µM 10% | [13]; at 50.0 µM 10% | [1]; at 1.2 µM 2% | [1]; at 3.7 µM 3% | [1]; [16] -50% | [1]; at 11.0 µM -10% | [1]; at 33.0 µM 1% | [1]; [17] -32% | [1]; at 50.0 µM 49.4% | [2]; [16] -54% | [2]; [17] -37% | [2]; at 50.0 µM 52.2% | [3]; at 1.2 µM -5% | [3]; at 3.7 µM -1% | [3]; at 11.0 µM 2% | [3]; at 33.0 µM 1% | [3]; at 100.0 µM 69% | [4]; [16] -52% | [4]; [17] -33% | [4]; at 50.0 µM 16% | [5]; at 1.2 µM -6% | [5]; at 3.7 µM 1% | [5]; [16] -67% | [5]; at 11.0 µM -4% | [5]; at 33.0 µM -4% | [5]; [17] 44% | [5]; at 50.0 µM -0.75% | [5]; at 100.0 µM 66% | [14]; at 1.2 µM -2% | [14]; at 3.7 µM -2% | [14]; at 11.0 µM -1% | [14]; at 33.0 µM 1% | [14]; at 100.0 µM 56% | [6]; at 1.2 µM 3% | [6]; at 3.7 µM 0% | [6]; at 11.0 µM 0% | [6]; at 33.0 µM 2% | [6]; at 100.0 µM 60% | [15]; at 1.2 µM -1% | [15]; at 3.7 µM -3% | [15]; at 11.0 µM -3% | [15]; at 33.0 µM -3% | [7]; [16] -113% | [7]; [17] -101% | [7]; at 50.0 µM 29.2% | [8]; at 1.2 µM 3% | [8]; at 3.7 µM -1% | [8]; at 11.0 µM 3% | [8]; at 33.0 µM 3% | [8]; at 100.0 µM 59%
